Out of some 5,500 compounds screened, about 2,000 (36%) were called active. About 18% were inconclusive and are not listed. Cut-off read from the data, not from the text of the source: active = normalized growth mostly below about 0.91 (no sharp cut-off); inconclusive = no clear call, values can overlap the other calls; inactive = mostly above about 0.92. Some of the results follow.
Test: chemical genetic growth profiling, strain panel (AID 1159580);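 note: tested at 20 µM; growth read once vehicle control cultures reached saturation at 30 °C; 1 = growth at the plate median or of vehicle wells; lower values mean less growth of the strain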
Settings: growth OD

Measured: normalized growth

CCOC(=O)c1cnn(-c2ccc(N)cc2)c1C(F)(F)F
inactive: S. cerevisiae deletion strains, locus YAL013W, strain DEP1, hits give low values 0.979 | S. cerevisiae deletion strains, locus YBR229C, strain ROT2, hits give low values 0.992 | S. cerevisiae deletion strains, locus YCL061C, strain MRC1, hits give low values 0.979 | S. cerevisiae deletion strains, locus YDL101C, strain DUN1, hits give low values 0.992 | S. cerevisiae deletion strains, locus YDR150W, strain NUM1, hits give low values 1.02 | S. cerevisiae deletion strains, locus YEL061C, strain CIN8, hits give low values 0.918 | S. cerevisiae deletion strains, locus YGR078C, strain PAC10, hits give low values 1.01 | S. cerevisiae deletion strains, locus YHR087W, strain rtc3, hits give low values 1.02 | S. cerevisiae deletion strains, locus YJR043C, strain POL32, hits give low values 0.983 | S. cerevisiae deletion strains, locus YJR075W, strain HOC1, hits give low values 1.04 | S. cerevisiae deletion strains, locus YLR058C, strain SHM2 (second series), hits give low values 0.996 | S. cerevisiae deletion strains, locus YMR219W, strain ESC1, hits give low values 0.99 | S. cerevisiae deletion strains, locus YMR263W, strain SAP30, hits give low values 0.994 | S. cerevisiae deletion strains, locus YNL153C, strain GIM3, hits give low values 0.984 | S. cerevisiae deletion strains, locus YNL298W, strain CLA4 (second series), hits give low values 0.861 | S. cerevisiae deletion strains, locus YNL322C, strain KRE1, hits give low values 1.01 | S. cerevisiae deletion strains, locus YNR030W, strain Alg12, hits give low values 0.936 | S. cerevisiae deletion strains, locus YPL055C, strain LGE1, hits give low values 0.91 | S. cerevisiae deletion strains, locus YPL241C, strain CIN2, hits give low values 0.871 | S. cerevisiae deletion strains, locus YPR135W, strain CTF4, hits give low values 0.797 | S. cerevisiae strains, strain wild type, hits give low values 0.977
active: S. cerevisiae deletion strains, locus YHR030C, strain SLT2, hits give low values 0.378 | S. cerevisiae deletion strains, locus YLR039C, strain RIC1, hits give low values 0.429 | S. cerevisiae deletion strains, locus YLR085C, strain ARP6, hits give low values 0.695 | S. cerevisiae deletion strains, locus YLR262C, strain YPT6, hits give low values 0.472 | S. cerevisiae deletion strains, locus YML094W, strain GIM5, hits give low values 0.848
